High-throughput results from PubChem.
GALK inhibitor: qHTS Assay for Inhibitors of Human Galactokinase (GALK). Potency, µM (top dose mostly 57.5 µM), for the others: at the top dose activity change, negative = inhibition, hits mostly inhibitors. Purified GALK, Kinase-Glo residual ATP luminescence. actives 0.007% (n = 270,000). AID 1868, 2009. P51570; also: % is scaled to controls: 0 for no effect and ±100 for the full control effect
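GALK at 5 nM final was combined with compound, 35 uM ATP and 100 uM galactose in HEPES pH8.0 with MgCl2 and DTT. The reaction ran one hour at room temperature before luminescent ATP detection.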
TrxR1 inh: qHTS Assay for Inhibitors of Mammalian Selenoprotein Thioredoxin Reductase 1 (TrxR1): qHTS; recombinant rTrxR1, NADPH fluorescence consumption, selenite substrate; Potency, µM (doses to about 114 µM), for inactives: top-dose activity change, negative = inhibition, actives largely listed as inhibitors; actives 1% (n = 390,000); AID 588453, 2011; also: % is scaled to controls: 0 for no effect and ±100 for the full control effect; nearly all actives have a fitted effect of over 65% in size
Target sequence (O89049 whole entry, looked up): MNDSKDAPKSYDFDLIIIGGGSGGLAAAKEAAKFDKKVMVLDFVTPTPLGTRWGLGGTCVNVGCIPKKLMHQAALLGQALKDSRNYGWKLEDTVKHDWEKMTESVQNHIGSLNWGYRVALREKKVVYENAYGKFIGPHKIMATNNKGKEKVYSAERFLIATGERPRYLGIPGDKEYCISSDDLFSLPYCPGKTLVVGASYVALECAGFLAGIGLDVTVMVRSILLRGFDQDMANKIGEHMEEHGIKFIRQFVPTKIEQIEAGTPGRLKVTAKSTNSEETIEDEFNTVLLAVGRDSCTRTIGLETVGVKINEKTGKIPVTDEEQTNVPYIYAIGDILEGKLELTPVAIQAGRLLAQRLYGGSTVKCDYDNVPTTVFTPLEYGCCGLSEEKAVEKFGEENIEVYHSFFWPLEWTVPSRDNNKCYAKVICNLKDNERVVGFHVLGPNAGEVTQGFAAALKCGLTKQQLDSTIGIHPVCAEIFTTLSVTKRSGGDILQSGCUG
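Rat TrxR1 (90 nM in the dispensed reagent) was pre-reduced with 400 uM NADPH for 5 min at room temperature, then incubated with compound for 15 min. After 400 uM selenite was added, NADPH fluorescence (Ex 340/Em 450 nm) was followed for 8 min.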
Nrf2 ARE act: qHTS of Nrf2 Activators; AREc32 ARE-luciferase reporter (MCF7-derived line), luminescence, 24 h; Potency, µM (series often up to 46.1 µM), inactives show at the highest dose activation, actives largely listed as activators; AID 624171, 2012; actives 0.31% (n = 410,000); also: % of control where 0% means no effect; nearly all actives have a fitted effect of over 65% in size
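Cells of the AREc32 ARE-luciferase line are plated in OPTI-MEM containing 5% FBS and left overnight at 37 deg C. Compounds are pinned in, incubation continues 24 hr, and firefly luciferase signal is then measured.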
Nrf2 inh: Nrf2 qHTS screen for inhibitors. A549 ARE-Fluc reporter, luciferase luminescence, 18-24 h. Potency, µM (highest dose often 46 µM), for inactives: at the highest dose activity change, negative = inhibition, most hits filed as inhibitors. actives 2.1% (n = 360,000); also: % is scaled to controls: 0 for no effect and ±100 for the full control effect; nearly all actives have a fitted effect of over 60% in size
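Nrf2 function is reported as luminescence of an ARE-controlled luciferase in A549 cells. Compounds were tested at several concentrations, and a CellTiter-Fluor read on the same wells flagged cytotoxicity.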
TrxR1 substrate: qHTS Assay for Substrates of Mammalian Selenoprotein Thioredoxin Reductase 1 (TrxR1): qHTS | Thioredoxin reductase 1, cytoplasmic (Rattus norvegicus), O89049 | purified TrxR1 substrate turnover, NADPH consumption readout | Potency, µM (series often up to 114 µM), inactives show at the highest dose activity change, negative = substrate turnover | actives 0.01% (n = 390,000); also: % is scaled to controls: 0 for no effect and ±100 for the full control effect; nearly all actives have a fitted effect of over 50% in size
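Rat TrxR1, dispensed at 90 nM, was prereduced with 400 uM NADPH (final) for 5 min at ~22 deg C, then incubated with compound 15 min before 400 uM selenite. A first-read NADPH fluorescence drop versus no-compound background flagged substrates.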
A549 viability: Nrf2 qHTS screen for inhibitors: counterscreen for cytotoxicity; AID 504648, 2011; Potency, µM (top dose mostly 46 µM), without a hit: at the top dose activity change, negative = cytotoxicity, most hits filed as inhibitors; A549 ARE-Fluc cells, CellTiter-Fluor viability, 18-24 h; actives 0.16% (n = 390,000); also: % is scaled to controls: 0 for no effect and ±100 for the full control effect
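A549 ARE_Fluc cells in 5% FBS OPTI-MEM were exposed to compounds in concentration-response for 18-24 h at 37 deg C. Viability was read by CellTiter-Fluor fluorescence (Ex 405/Em 525) after 30 min, before the luciferase read.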
Active calls of the source: *; ? = inconclusive; · = not tested or not shown; [ ] = another dose, or the depositor's remark. The list is not random: actives were taken first. Their share in the collection is about 3%. Calls follow the shape of the dose curve; as a rule, active = well fitted curve in the direction sought with a large enough effect; inconclusive = small, poorly fitted or top-dose-only effect, or another doubt; inactive = no such curve, though single readings can be large; an effect the other way counts as inactive or inconclusive. Potency is read from the fitted curve at half-maximal effect.

SMILES | GALK inhibitor | TrxR1 inh | Nrf2 ARE act | Nrf2 inh | TrxR1 substrate | A549 viability
O=c1oc2cccnc2n1CCS(=O)(=O)c1ccc(F)cc1 | 4% | 31%[57.1 µM] | ? | -24% | 96% | -5%
CSc1ncc(/C=C2/C(=O)NC(=O)N(c3ccc(C)cc3)C2=O)cn1 | -1% | 7.9µM* | 1% | -1% | 1% | 3%
Cc1[nH]c2ccc(OC(=O)N3CCOCC3)cc2c1C(=O)OC(C)C | -3% | 9%[57.1 µM] | 0% | ? | 2%[57.1 µM] | 0%
CCN1CCN(/C=N/c2nc(C)cs2)CC1 | 1% | -18% | 0% | ? | -6% | 2%
COC1=C(C)C(=O)c2c(c(COC(N)=O)c3n2C[C@@H]2[C@@H]3N2C)C1=O (stereo partly specified) | · | ? | · | · | 2% | ·
COC(=O)C1=C(c2ccc(F)cc2OCc2ccccc2)C[C@@H]2CC[C@H]1N2C(=O)NCc1ccc2c(c1)OCO2 | · | 5% | 0% | 18µM* | -2% | -17%
N[C@@H](Cc1ccc(N(CCCl)CCCl)cc1)C(=O)O | · | ? | 1% | -20% | 2% | -10%
CC(N)Cc1c[nH]c2c1ccc1ccccc12 (stereo unspecified) | -1% | 11% | 2% | 4% | -3% | -6%
CCCCCn1c(=O)c(C(=O)Nc2ccccn2)c(O)c2ccccc21 | 2% | 22% | 4% | ? | 3% | -6%
O=C1NC(=O)C(=Cc2cccs2)C(=O)N1 | · | 9%[2.29 µM] | 0% | 1% | 9%[2.29 µM] | 1%
O=C(Cc1ccc(N(CCCl)CCCl)cc1)NC(Cc1ccc(Cl)cc1)C(=O)O (stereo unspecified) | -4% | 40µM* | 0% | 6% | 4% | -1%
CCOc1ccc(N2C(=O)NC(=O)/C(=C/c3cnc(SC)nc3)C2=O)cc1 | -2% | 4µM* | 0% | 11% | -3%[57.1 µM] | 4%
CCOc1ccc(N2C(=O)/C(=C\c3cccs3)C(=O)NC2=S)cc1 | -2% | 22µM* | 2% | ? | 23%[57.1 µM] | ?
CCC(C)C1NC(=O)C2CCCN2C(=O)C(CC(C)C)OC(=O)CCNC(=O)C(C)N(C)C(=O)C(C(C)C)N(C)C1=O (stereo unspecified) | · | 13%[11.4 µM] | 4% | 5.2µM* | 5%[11.4 µM] | 8.2µM*
CCOC(=O)CN1C(=O)N[C@@H](c2cccc(C(F)(F)F)c2)C(C(C)=O)=C1C | · | 10% | 1% | ? | -1% | 4%
Cc1ccc(CNC(=O)c2ccc(CSc3nc4ccncc4n3Cc3ccc(C)cc3)cc2)cc1 | · | 10% | -1% | ? | 4% | 5%
COc1cc(/C=C2\C(=O)NC(=O)N(CCc3ccc(F)cc3)C2=O)ccc1O | -1% | 14µM* | 1% | -2% | -9% | 2%
COC(=O)C1=C(c2ccc(F)cc2OCc2ccccc2)C[C@@H]2CC[C@H]1N2C(=O)NCc1ccc(C(F)(F)F)cc1 | · | 37% | 5% | 18µM* | 6% | -9%
N#CC1=C(N)Oc2n[nH]c(-c3ccccc3)c2C1c1cccc(OC(=O)N2CCOCC2)c1 (stereo unspecified) | 0% | -19% | 6% | ? | -3% | 0%
COc1ccccc1C1Nc2ccccc2-n2c(-c3ccccc3)c3c(=O)n(C)c(=O)n(C)c3c21 (stereo unspecified) | · | 3% | 7% | ? | -9% | 8%
CN(C[C@H](Cc1ccccc1)N(C[C@H](Cc1ccccc1)N(CCC(C)(C)C)N=O)N=O)N=O | -2% | 0% | -1% | ? | -15% | -15%
c1ccc2sc(C3(N4CCCCC4)CCCCC3)cc2c1 | · | 13%[57.1 µM] | · | · | 7%[57.1 µM] | ·
ClC1=C(Cl)C(Cl)=C(Cl)C1=C/C=C/c1ccccc1 | 3% | -1%[57.1 µM] | ? | ? | 5%[57.1 µM] | ?
CC(=O)NC(Cc1ccc(N(CCCl)CCCl)cc1)C(=O)O (stereo unspecified) | -4% | 32µM* | -1% | -1% | 9%[57.1 µM] | 4%
CCOc1ccc(N2C(=O)/C(=C/c3ccco3)C(=O)NC2=S)cc1 | 3% | ? | 0% | -13% | -4% | ?
SMILES | GALK inhibitor | TrxR1 inh | Nrf2 ARE act | Nrf2 inh | TrxR1 substrate | A549 viability
COC(=O)C1=C(c2ccccc2OCc2ccccc2)C[C@@H]2CC[C@H]1N2C(=O)NCc1cccc(C(F)(F)F)c1 | · | 22% | -1% | 16µM* | 3% | -16%
Cc1c(N=Nc2c(O)n(Cc3ccccc3)c(=O)[nH]c2=O)c(=O)n(-c2ccccc2)n1C | 2% | -12% | 0% | 5.2µM* | -17% | 16µM*
Cc1cc2c(C(C)C)c(O)c(O)c(C=O)c2c(O)c1-c1c(C)cc2c(C(C)C)c(O)c(O)c(C=O)c2c1O | ? | 40µM* | · | · | ? | ·
CCOc1ccccc1N1C(=O)NC(=O)/C(=C/c2ccc3c4c(cccc24)CC3)C1=O | 1% | 22µM* | 0% | 4% | 87% | 9%
CCOc1ccc(/C=C2/C(=O)NC(=O)N(CCc3ccc(F)cc3)C2=O)cc1 | -4% | 28µM* | 2% | 19% | 1% | 8%
O=C(O)CCCc1ccc(N(CCCl)CCCl)cc1 | 0% | 50µM* | -1% | -3% | 12%[57.1 µM] | -12%
COC(=O)C1=C(c2ccc(F)cc2OCc2ccccc2)C[C@@H]2CC[C@H]1N2C(=O)NCc1ccccc1 | · | 24% | 1% | 16µM* | -3% | ?
O=C1NC(=S)N(c2ccccc2F)C(=O)/C1=C\c1cccs1 | 0% | 8.9µM* | 2% | 11% | -2% | -2%
CCOc1ccccc1NC(=O)c1sc2nc3c(cc2c1N)CN(Cc1ccccc1)CC3 | · | 34% | 1% | ? | 17% | 3%
COc1cc(C2c3cc4c(c(O)c3CC3COC(=O)C32)OCO4)cc(OC)c1O (stereo unspecified) | · | -7% | · | ? | 0% | -1%
O=C(CCl)c1ccc(O)c(O)c1 | · | ? | · | · | -2% | ·
O=C(CCC1CCCC1)c1c(O)c2ccccc2oc1=O | -2% | 3%[57.1 µM] | 6% | 21µM* | 7%[57.1 µM] | ?
Cn1c(=O)oc2cc(S(=O)(=O)N3CCCC(C(=O)N4CCN(c5cccc(Cl)c5)CC4)C3)ccc21 (stereo unspecified) | · | 12% | -1% | 18µM* | -6% | 0%
NC(=O)C1=CN(C2OC(COP(=O)(O)OP(=O)(O)OC[C@H]3O[C@@H](n4cnc5c(N)ncnc54)[C@H](OP(=O)(O)O)[C@H]3O)C(O)C2O)C=CC1 (stereo partly specified) | · | 3%[57.1 µM] | · | · | · | ·
O=C(C1CCCN(S(=O)(=O)c2cccc3nsnc23)C1)N1CCN(c2cccc(Cl)c2)CC1 (stereo unspecified) | · | 25% | 0% | 21µM* | -4% | -16%
